# For part of these data: Measured potencies and affinities stand elsewhere.
# Assays:
# Staphylococcus aureus = assay: Antibacterial activity against Staphylococcus aureus MRSA ATCC 43300 (CO-ADD:GP_020); MIC in CAMBH media using NBS plates, by Resazurin F(560/590); assay type: functional; conditions: Concentration 20 uM, ASSAY_TEST Inhibition of Bacterial Growth, detection method Resazurin, Fluorescence (ex560/em590), MEDIA CAMHB, plate type 384well, CORNING #3640, time 18 hr
# Acinetobacter baumannii = assay: Antibacterial activity against Acinetobacter baumannii ATCC 19606 (CO-ADD:GN_034); MIC in CAMBH media using NBS plates, by Resazurin F(560/590); assay type: functional; conditions: Concentration 20 uM, ASSAY_TEST Inhibition of Bacterial Growth, detection method Resazurin, Fluorescence (ex560/em590), MEDIA CAMHB, plate type 384well, CORNING #3640, time 18 hr
# Escherichia coli = assay: Antibacterial activity against Escherichia coli ATCC 25922 (CO-ADD:GN_001); MIC in CAMBH media using NBS plates, by Resazurin F(560/590); assay type: functional; conditions: Concentration 20 uM, ASSAY_TEST Inhibition of Bacterial Growth, detection method Resazurin, Fluorescence (ex560/em590), MEDIA CAMHB, plate type 384well, CORNING #3640, time 18 hr
# Klebsiella pneumoniae = conditions: Concentration 20 uM; ASSAY_TEST Inhibition of Bacterial Growth; detection method Absorption (OD600); MEDIA CAMHB; plate type 384well; NBS; CORNING #3640; time 18 hr
# Candida albicans = conditions: 20 µM
# Cryptococcus neoformans = conditions: Concentration 20 uM; ASSAY_TEST Inhibition of Fungal Growth; detection method Resazurin; Absorption (OD600-OD570); plate type 384well; NBS; CORNING #3640
Compound,Inhibition (Staphylococcus aureus) [%],Inhibition (Acinetobacter baumannii) [%],Inhibition (Escherichia coli) [%],Inhibition (Klebsiella pneumoniae) [%],Inhibition (Candida albicans) [%],Inhibition (Cryptococcus neoformans) [%]
CC(O)c1nc2c(c(=O)n(C)c(=O)n2C)n1C (configuration not stated),-5.57,-6.98,6.75,7.56,-1.01,-6.24
CCC/C(C)=C/c1ccc(CC)cn1,1.51,-4.3,-16.08,8.87,3.23,27.41
C1COCCN1.O=C(O)C(C=C(Cl)Cl)N1CCOCC1 (configuration not stated),15.53,-4.57,-1.54,22.22,3.18,-2.22
Cc1ccc(/C=C2\CCOC2=O)cc1,9.11,-13.71,3.05,29.06,11.6,1.19
CCCCC(=O)N1CCCC(C)C1 (configuration not stated),12.48,-11.97,4.56,-3.93,4.76,-4.37
N#CCc1cnc2ccccc2n1,13.21,-15.61,3.75,2.07,-2.07,-9.92
c1ccc(NCCSc2nc3ccccc3s2)cc1,32.95,-17.22,10.16,12.47,3.32,13.76
CNC(=O)c1nn(C)c(=O)[nH]c1=O,3.46,-10.49,19.05,15.09,4.6,-7.3
NC(=O)c1cc(C(N)=O)nc(Cl)n1,12.7,0.04,10.33,2.11,-2.97,-9.62
c1coc(CNc2[nH]cnc3nncc2-3)c1,12.65,-12.11,11.54,7.55,0.96,-6.46
O=C(/C=C/c1ccccc1)CC(c1ccccc1)N1CCOCC1 (configuration not stated),13.93,0.36,-4.09,21.53,12.7,-9.56
Cc1cc(NC(=O)NC(=O)c2ccccc2NC(=O)C(C)N)ccc1Oc1ncc(Br)cn1.Cl (configuration not stated),19.83,-8.48,11.58,15.35,-1.4,-7.47
CC(C)(C)c1ccc(OC(=O)c2ccccc2)cc1,-7.46,6.71,7.42,8.33,9.75,-15.41
CC(=O)OCCn1c2nc(=O)[nH]c(=O)c-2nc2cc(C)c(C)cc21,-0.64,-11.64,4.08,3.5,-0.26,-7.97
COc1ccc(/N=C\c2c(O)ccc3c2oc2cc(Cl)c(O)c(Cl)c23)cc1,-3.23,0.5,-4.89,17.64,2.89,-10.03
Nc1n[nH]c(-c2ccccc2)n1,11.8,-13.69,16.83,8.63,-1.64,-8.71
Nc1nc(N)c(/N=N/c2ccc(S(N)(=O)=O)cc2)c(O)n1,11.8,-8.6,-8.26,23.84,0.97,-15.08
Cc1cn(C2CC(O)C(CO)O2)c(=O)n(Cc2ccccc2)c1=O (configuration not stated),4.94,6.87,7.7,11.99,1.89,-13.31
CCC(C)c1c(N)n(S(=O)(=O)c2ccc(C)cc2)oc1=O (configuration not stated),12.19,-9.07,9,8.85,1.8,-2.18

Compound,Inhibition (Staphylococcus aureus) [%],Inhibition (Acinetobacter baumannii) [%],Inhibition (Escherichia coli) [%],Inhibition (Klebsiella pneumoniae) [%],Inhibition (Candida albicans) [%],Inhibition (Cryptococcus neoformans) [%]
CSc1cccc(NC(=O)Nc2nc3c(C)cccc3s2)c1,-3.9,2.69,8.83,7.86,-0.92,-2.59
C=CCOc1ccnc(-c2ccccc2)n1,-3.88,-11.54,5,9.63,1.14,-7.2
ON=C(NCc1ccccc1)c1ccccc1,-15.15,6.48,-18.65,2.92,-0.43,19.05
c1ccc(-c2nnc(-c3ccccc3)nn2)cc1,8.93,4.53,11.38,-4.08,-1.88,-7.33
Oc1ccc(/C=C\c2cnccn2)cc1,3.99,-7.27,16.94,16.23,1.24,-11.21
CCOC(=O)c1c(C)nc(C)c(C(=O)OCC)c1-c1ccc(OC)cc1,0.94,2.04,-21.92,2.6,6.74,19.28
CC1(C)C2CCC(CN=C(N)CSS(=O)(=O)O)C1C2 (configuration not stated),18.41,14.08,1.93,19.04,-2.77,-13.54
Nc1nc(N)nc(-c2ccccc2-c2nc(N)nc(N)n2)n1,10.97,8.5,-2.58,13.54,6.82,-8.57
O=C(Cn1ccc(=O)[nH]c1=O)Nc1nccs1,4.05,-8.5,10.86,12.12,0.84,-10.28
COc1ccccc1/C=C(\C#N)C(=O)O,12.51,1.75,5.31,6.46,6.96,-7.1
c1ccc2[nH]c(CCCCCc3nc4ccccc4[nH]3)nc2c1,5.94,0.02,-19.74,9.39,4.8,17.08
O=NC1=C(c2cccc([N+](=O)[O-])c2)Nc2ccccc2S1,0.76,0.77,-6.48,32.11,13.1,-8.32
COc1cccc(/C=C/c2nccc3ccccc23)c1OC,13.01,1.37,11.96,0.37,0.68,-13.37
NC(=O)c1cc2c3ccccc3ccn2c1-c1ccccc1,8.37,-5.02,3.37,9.25,6.45,-9.75
O=C(O)CCc1cccnc1,18.41,-3.93,16.49,14.5,1.32,-2.51
CC(C)(C)c1ccc(NS(=O)(=O)c2ccc(N)cc2)cc1,8.8,3.26,-6.26,16.84,3.64,-7.4
CCCCOc1nc2c(c(=O)n(C)c(=O)n2C)n1C,18.84,14.19,18.86,3.58,11,10.8
Cc1cnc2c(N)cc(C)c(C)c2c1,23.12,-5.88,9.48,9.31,23.1,-10.43

# Reference: ChEMBL document CHEMBL4296182, “CO-ADD screening of NIH NCI Diversity Set V”
